# According to PubChem BioAssay (NCATS):
# Several values for one entry are separate records, joined by “and”; a condition that tells them apart may be missing. Equal values may be shown once. Inconclusive results are not listed. Where a call stands in place of a potency, no number is given. Activity calls are given as the source filed them. Unless noted, calls come from the whole dose curve; as a rule, active = well fitted curve in the direction sought with a large enough effect; inconclusive = small, poorly fitted or top-dose-only effect, or another doubt; inactive = no such curve, though single readings can be large; an effect the other way counts as inactive or inconclusive. Non-standard residues stand in square brackets, D forms with d. Residues, ends and D or L forms follow the SMILES beside them. *: point of attachment. Sta = CC(C)C[C@H](N)[C@@H](O)CC(=O)O; Isovaleryl = CC(C)CC(=O)*
# Target: Cytochrome P450 2C9 (Homo sapiens) (UniProt P11712)
# Experiment: Cytochrome P450 family 2 subfamily C member 9 (CYP2C9) small molecule antagonists: luciferase biochemical (cell-free) qHTS assay (AID 1645842; active = well fitted curve in the direction sought with a large enough effect in the repeat runs; an effect the other way counts as inactive or inconclusive; note: nearly all actives have a fitted effect of over 55% in size; note: potency is the fitted concentration of half-maximal effect)
# Conditions: P450-Glo CYP2C9 enzyme assay, luciferin luminescence; series mostly up to 57.4 µM
# In short: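 Luminescence, after 20 min with luciferin detection reagent, reflected CYP2C9 turnover during a 1 h NADPH-driven reaction at 37C. Enzyme-substrate mix contained 0.4% bovine serum albumin and was preincubated with compound 10 min at room temperature.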
# Sequence of Cytochrome P450 2C9 (Homo sapiens) (P11712 whole entry, looked up): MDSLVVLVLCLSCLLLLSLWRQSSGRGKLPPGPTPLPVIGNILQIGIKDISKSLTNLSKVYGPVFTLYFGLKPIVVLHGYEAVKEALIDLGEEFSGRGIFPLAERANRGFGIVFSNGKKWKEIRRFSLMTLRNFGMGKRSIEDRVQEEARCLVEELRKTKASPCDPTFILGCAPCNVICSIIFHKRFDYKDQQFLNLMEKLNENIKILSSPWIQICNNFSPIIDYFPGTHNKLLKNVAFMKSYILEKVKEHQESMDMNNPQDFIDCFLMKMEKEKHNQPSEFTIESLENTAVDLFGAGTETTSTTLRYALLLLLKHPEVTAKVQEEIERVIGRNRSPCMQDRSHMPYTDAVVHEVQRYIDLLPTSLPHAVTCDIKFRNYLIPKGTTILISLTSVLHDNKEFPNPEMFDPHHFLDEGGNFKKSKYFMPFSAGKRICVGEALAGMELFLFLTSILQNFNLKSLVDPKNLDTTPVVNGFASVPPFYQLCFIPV
row,SMILES,Potency
1,c1cnc2cc3c(cc2n1)C1CNCC3C1,inactive
2,Cc1cccc(C)c1OCC(=O)N[C@@H](Cc1ccccc1)[C@@H](O)C[C@H](Cc1ccccc1)NC(=O)[C@H](C(C)C)N1CCCNC1=O,17.4 µM (active)
3,CCCc1cc(=O)[nH]c(=S)[nH]1,inactive
4,COc1cc(Nc2c(C#N)cnc3cc(OCCCN4CCN(C)CC4)c(OC)cc23)c(Cl)cc1Cl,inactive
5,CCC[C@@H]1C[C@@H](C(=O)N[C@@H]([C@H]2O[C@H](SC)[C@H](O)[C@@H](O)[C@H]2O)[C@@H](C)O)N(C)C1,inactive
6,CN(C)c1ccc(O)c2c1C[C@H]1C[C@H]3[C@H](N(C)C)C(=O)C(C(N)=O)=C(O)[C@@]3(O)C(=O)C1=C2O,inactive
7,NNc1nncc2ccccc12,inactive
8,Cc1nc2n(c(=O)c1CCN1CCC(c3noc4cc(F)ccc34)CC1)CCCC2,inactive
9,S=c1nc[nH]c2nc[nH]c12,19.5 µM (active)

# Target: Papain (Carica papaya) (UniProt P00784)
# Experiment: Primary qHTS assay for inhibitors of the protease papain (AID 1645873);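 note: papain turnover of Z-FR-AMC read as the AMC fluorescence gain over 10 min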
# Conditions: papain Z-FR-AMC cleavage, AMC fluorescence; series mostly up to 49.8 µM
# Sequence of Papain (Carica papaya) (P00784 whole entry, looked up): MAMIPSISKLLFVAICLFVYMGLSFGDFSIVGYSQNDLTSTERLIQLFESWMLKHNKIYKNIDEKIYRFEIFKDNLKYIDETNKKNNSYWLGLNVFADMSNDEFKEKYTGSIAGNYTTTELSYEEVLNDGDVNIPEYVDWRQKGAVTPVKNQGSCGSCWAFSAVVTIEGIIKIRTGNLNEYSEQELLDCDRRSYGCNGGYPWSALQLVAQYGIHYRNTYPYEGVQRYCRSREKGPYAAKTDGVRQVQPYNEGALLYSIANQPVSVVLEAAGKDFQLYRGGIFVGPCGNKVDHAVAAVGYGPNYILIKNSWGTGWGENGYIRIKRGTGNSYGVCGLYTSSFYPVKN
row,SMILES,Potency
1,CC1(C)NC(=O)N(c2ccc([N+](=O)[O-])c(C(F)(F)F)c2)C1=O,inactive
2,CCN(CC)C(=S)SSC(=S)N(CC)CC,inactive
3,c1cnc2cc3c(cc2n1)C1CNCC3C1,inactive
4,NNc1nncc2ccccc12,inactive
5,C[C@H](Cc1ccc(O)c(O)c1)[C@@H](C)Cc1ccc(O)c(O)c1,inactive

# Tested on: not listed separately
# Experiment: Primary qHTS for inhibitors of nuclear receptor binding SET domain protein 2 (NSD2) in an isogenic RCH-ACV NSD2 p.E1099K mutant (9B) (AID 1645876); note: nearly all actives have a fitted effect of over 70% in size; note: potency is the fitted concentration of half-maximal effect
# Conditions: RCH-ACV NSD2 E1099K (9B) viability, CellTiter-Glo, 72 h; series mostly up to 44.9 µM
row,SMILES,Potency
1,CC1(C)NC(=O)N(c2ccc([N+](=O)[O-])c(C(F)(F)F)c2)C1=O,inactive
2,O=C(O)c1cc(=O)c2c(OCC(O)COc3cccc4oc(C(=O)O)cc(=O)c34)cccc2o1,inactive
3,O=c1cc(N2CCOCC2)oc2c(-c3ccccc3)cccc12,4.17 µM (active)
4,N=C(N)c1ccc2cc(OC(=O)c3ccc(N=C(N)N)cc3)ccc2c1,inactive
5,O=C(O)c1cn(-c2ccc(F)cc2)c2cc(N3CCNCC3)c(F)cc2c1=O,inactive
6,COCCCOc1ccnc(CS(=O)c2nc3ccccc3[nH]2)c1C (configuration not stated),inactive
7,CCCOc1ccc2nc(NC(=O)OC)[nH]c2c1,411 nM (active) and 417 nM (active)
8,CC1=C(C(=O)O)N2C(=O)[C@@H](NC(=O)[C@H](N)C3=CCC=CC3)[C@H]2SC1,inactive
9,CCN(CC)C(=S)SSC(=S)N(CC)CC,351 nM (active) and 2.66 µM (active) and 2.63 µM (active)
10,COC(=O)C1=C(C)NC(C)=C(C(=O)OCCCN2CCC(c3ccccc3)(c3ccccc3)CC2)C1c1cccc([N+](=O)[O-])c1 (configuration not stated),7.42 µM (active) and 7.5 µM (active)
11,Clc1ccc(C(Cn2ccnc2)OCc2ccc(Sc3ccccc3)cc2)c(Cl)c1 (configuration not stated),18.6 µM (active)
12,CN1C(C(=O)Nc2ccccn2)=C(O)c2sccc2S1(=O)=O,inactive
13,CC(C)CC(=O)N[C@H](C(=O)N[C@H](C(=O)N[C@@H](CC(C)C)[C@@H](O)CC(=O)N[C@@H](C)C(=O)N[C@@H](CC(C)C)[C@@H](O)CC(=O)O)C(C)C)C(C)C (Isovaleryl-VV[Sta]A[Sta]-OH),inactive
14,CC(C)Oc1ccc2c(=O)c(-c3ccccc3)coc2c1,inactive
15,c1cnc2cc3c(cc2n1)C1CNCC3C1,inactive
16,CCCc1cc(=O)[nH]c(=S)[nH]1,inactive
17,COc1cc(Nc2c(C#N)cnc3cc(OCCCN4CCN(C)CC4)c(OC)cc23)c(Cl)cc1Cl,596 nM (active) and 1.63 µM (active) and 1.32 µM (active)
18,CN(C)c1ccc(O)c2c1C[C@H]1C[C@H]3[C@H](N(C)C)C(=O)C(C(N)=O)=C(O)[C@@]3(O)C(=O)C1=C2O,inactive
19,NNc1nncc2ccccc12,inactive
20,Cc1nc2n(c(=O)c1CCN1CCC(c3noc4cc(F)ccc34)CC1)CCCC2,inactive
21,S=c1nc[nH]c2nc[nH]c12,944 nM (active) and 2.63 µM (active)
22,C[C@H](Cc1ccc(O)c(O)c1)[C@@H](C)Cc1ccc(O)c(O)c1,13.2 µM (active) and 7.31 µM (active)

# Tested on: not listed separately
# Experiment: Primary qHTS for inhibitors of nuclear receptor binding SET domain protein 2 (NSD2) in an RCH-ACV wild type WT cells (2C) (AID 1645877); note: nearly all actives have a fitted effect of over 70% in size; note: potency is the fitted concentration of half-maximal effect
# Conditions: RCH-ACV (leukaemia line) NSD2 WT (2C) viability, CellTiter-Glo, 72 h; series mostly up to 44.9 µM
row,SMILES,Potency
1,CC1(C)NC(=O)N(c2ccc([N+](=O)[O-])c(C(F)(F)F)c2)C1=O,inactive
2,O=C(O)c1cc(=O)c2c(OCC(O)COc3cccc4oc(C(=O)O)cc(=O)c34)cccc2o1,inactive
3,O=c1cc(N2CCOCC2)oc2c(-c3ccccc3)cccc12,2.63 µM (active)
4,N=C(N)c1ccc2cc(OC(=O)c3ccc(N=C(N)N)cc3)ccc2c1,inactive
5,O=C(O)c1cn(-c2ccc(F)cc2)c2cc(N3CCNCC3)c(F)cc2c1=O,inactive
6,COCCCOc1ccnc(CS(=O)c2nc3ccccc3[nH]2)c1C (configuration not stated),inactive
7,CCCOc1ccc2nc(NC(=O)OC)[nH]c2c1,366 nM (active) and 263 nM (active)
8,CCN(CC)C(=S)SSC(=S)N(CC)CC,394 nM (active) and 4.22 µM (active) and 2.95 µM (active)
9,COC(=O)C1=C(C)NC(C)=C(C(=O)OCCCN2CCC(c3ccccc3)(c3ccccc3)CC2)C1c1cccc([N+](=O)[O-])c1 (configuration not stated),6.61 µM (active) and 5.96 µM (active)
10,Clc1ccc(C(Cn2ccnc2)OCc2ccc(Sc3ccccc3)cc2)c(Cl)c1 (configuration not stated),16.6 µM (active)
11,CN1C(C(=O)Nc2ccccn2)=C(O)c2sccc2S1(=O)=O,inactive
12,CC(C)CC(=O)N[C@H](C(=O)N[C@H](C(=O)N[C@@H](CC(C)C)[C@@H](O)CC(=O)N[C@@H](C)C(=O)N[C@@H](CC(C)C)[C@@H](O)CC(=O)O)C(C)C)C(C)C (Isovaleryl-VV[Sta]A[Sta]-OH),inactive
13,CC(C)Oc1ccc2c(=O)c(-c3ccccc3)coc2c1,inactive
14,c1cnc2cc3c(cc2n1)C1CNCC3C1,inactive
15,CCCc1cc(=O)[nH]c(=S)[nH]1,inactive
16,COc1cc(Nc2c(C#N)cnc3cc(OCCCN4CCN(C)CC4)c(OC)cc23)c(Cl)cc1Cl,531 nM (active) and 1.63 µM (active) and 1.48 µM (active)
17,CN(C)c1ccc(O)c2c1C[C@H]1C[C@H]3[C@H](N(C)C)C(=O)C(C(N)=O)=C(O)[C@@]3(O)C(=O)C1=C2O,inactive
18,NNc1nncc2ccccc12,inactive
19,Cc1nc2n(c(=O)c1CCN1CCC(c3noc4cc(F)ccc34)CC1)CCCC2,inactive
20,S=c1nc[nH]c2nc[nH]c12,668 nM (active) and 1.66 µM (active)
21,C[C@H](Cc1ccc(O)c(O)c1)[C@@H](C)Cc1ccc(O)c(O)c1,11.8 µM (active) and 7.31 µM (active)
